Most compounds without a hit are left out; they make up all but 21% or so of the library.
DT40 TDP1 no CPT – qHTS for Inhibitors of human tyrosyl-DNA phosphodiesterase 1 (TDP1): qHTS in cells in absence of CPT | DT40 Tdp1-/- hTDP1 cells, no CPT, ATP luminescence, 48 h | AID 686978, 2013 | Potency, µM (titrated, usually from 46.2 µM), without a hit: at the highest dose activity change, negative = growth inhibition, actives largely listed as inhibitors | actives 15% (n = 420,000); further: potency means the concentration at half of the fitted maximal effect; nearly all actives have a fitted effect of over 55% in size
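Chicken DT40 Tdp1-/- cells stably complemented with human TDP1 were seeded at 400 cells/well with DMSO in place of 20 nM camptothecin. After compound pinning, cells grew at least 48 hr at 37 °C; viability read by CellTiter-Glo luminescence.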
ELG1 repair inh – ELG1-dependent DNA repair inhibition; HEK293T ELG1-luciferase reporter, luminescence, 16 h; DNA damage induced by 5-fluorouridine; Potency, µM (top dose mostly 46.1 µM), for inactives: at the highest dose activity change, negative = inhibition, hits mostly inhibitors; actives 2.3% (n = 330,000); AID 504467; further: potency means the concentration at half of the fitted maximal effect; nearly all actives have a fitted effect of over 55% in size
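Overnight (16 hr) co-exposure of 2,000 cells/well to 5-fluorouridine and compound at 37 °C preceded detection. Luciferase was quantified via ONE-Glo luminescence; loss of signal denotes inhibition.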
IL-1B inflam inh – inhibitors of inflammasome signaling (IL-1 beta secretion); THP-1 LPS/ATP IL-1B secretion, AlphaLISA, 16 h; active compounds read low; activity change, % at 57.5 µM; actives 4.7% (n = 360,000); in the data active means activity change below about -50%; inconclusive means mostly about -30% to -49%
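Secreted IL-1B measured by AlphaLISA bead assay after 16 h compound exposure of THP-1 cells; compounds (final up to 57.5 uM) added 1 h before LPS (250 ng/mL) and ATP (1.25 mM) stimulation; lower signal means less secretion.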
VP16 counter – counter-screen for ROR gamma inhibitors: Gal4-VP16 reporter | AID 2546 | Drosophila S2 Gal4-VP16 UAS-luciferase, luminescence, 20 h | Potency, µM (series often up to 53.6 µM), for the others: top-dose activity, negative = inhibition, hits mostly inhibitors | actives 3.5% (n = 310,000);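 further: Gal4-VP16 expression switched on by copper sulfate through the metallothionein promoter; potency means the concentration at half of the fitted maximal effect; nearly all actives have a fitted effect of over 50% in size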
TDP1 cell CPT – DT40-hTDP1 cell growth loss with CPT | chicken DT40 Tdp1-/-;hTDP1 cells + 20 nM CPT, ATP luminescence, 48 h | Potency, µM (titrated, usually from 46.2 µM), inactives show top-dose activity change, negative = growth inhibition, actives largely listed as inhibitors | actives 12% (n = 420,000) | AID 686979; further: potency means the concentration at half of the fitted maximal effect; nearly all actives have a fitted effect of over 55% in size
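Chicken DT40 Tdp1-/- cells complemented with human TDP1, 400 cells/well, exposed to compounds plus 20 nM camptothecin for at least 48 h at 37 C; viability read as ATP content by CellTiter-Glo luminescence.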
RORg inh – ROR gamma (mouse) transcription inhibition; AID 2551; Potency, µM (titrated, usually from 53.6 µM), for inactives: at the highest dose activity change, negative = inhibition, hits mostly inhibitors; Drosophila S2 Gal4-RORgamma UAS-luciferase reporter, 20 h; actives 5.4% (n = 310,000); P51450; further: potency means the concentration at half of the fitted maximal effect; nearly all actives have a fitted effect of over 60% in size
Target sequence (P51450 whole entry, looked up, the tested form may be a part): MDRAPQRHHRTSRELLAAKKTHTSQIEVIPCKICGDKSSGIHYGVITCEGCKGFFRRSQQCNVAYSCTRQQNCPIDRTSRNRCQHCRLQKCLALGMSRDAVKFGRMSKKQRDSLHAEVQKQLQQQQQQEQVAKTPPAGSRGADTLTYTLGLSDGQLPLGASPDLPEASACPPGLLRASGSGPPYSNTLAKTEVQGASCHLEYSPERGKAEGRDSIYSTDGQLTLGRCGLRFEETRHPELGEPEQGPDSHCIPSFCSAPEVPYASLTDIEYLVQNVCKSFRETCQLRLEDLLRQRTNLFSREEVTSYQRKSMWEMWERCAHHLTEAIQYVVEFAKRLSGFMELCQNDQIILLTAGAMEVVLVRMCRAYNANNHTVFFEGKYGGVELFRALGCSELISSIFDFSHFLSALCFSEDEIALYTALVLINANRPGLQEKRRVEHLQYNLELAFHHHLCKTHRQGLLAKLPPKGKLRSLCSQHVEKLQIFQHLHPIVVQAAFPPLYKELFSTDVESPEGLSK
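Stable Schneider cell line, Gal4 DNA-binding domain fused to ROR gamma, UAS-luciferase. Cmpd 1 hr RT → CuSO4 700 uM final → 20 hr RT → luciferase reagent 10 min → luminescence.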
An asterisk follows results filed as active; ? = inconclusive; . = not tested or not shown; ! = repeats disagree; [ ] = dose if it differs, or a comment. Unless noted, the call rests on the fitted dose curve; in most records, active means well fitted curve in the direction sought with a large enough effect; inconclusive means small, poorly fitted or top-dose-only effect, or another doubt; inactive means no such curve, though single readings can be large; an effect the other way counts as inactive or inconclusive. On the % scale 0 is the no-effect control and ±100 the full control effect.

SMILES	DT40 TDP1 no CPT	ELG1 repair inh	IL-1B inflam inh	VP16 counter	TDP1 cell CPT	RORg inh
CCOC(=O)Nc1ccc2c(c1)N(C(=O)CCN(CC)CC)c1ccccc1CC2	?	0.0%	?	-15.9%	?	-2.2%
COc1ccc(Nc2ccc(C(F)(F)F)cc2[N+](=O)[O-])cn1	14.2%	1.5%	-6.7	-8.3%	-2.9%	-0.1%
CCOC(=O)c1sc(N2C(=O)c3oc4cc(C)c(C)cc4c(=O)c3C2c2ccc(C)cc2)nc1C (stereo unspecified)	-3.3%	.	.	.	11.8%	.
COCOc1ccc(C=O)c(OCOC)c1	?	.	13.2	.	?	.
O=C(CNC(=O)c1ccccc1Br)Nc1cccc(S(=O)(=O)Nc2ccccc2Cl)c1	-21.1%	.	20.0	.	-8.1%	.
COc1ccc2c(c1)CCC/C2=N\Nc1nc(C(=O)NN)cs1	?	?	.	12.6µM*	?	3.55µM*
Cc1ncc(CO)c(/C=N/N=C/c2ccccc2O)c1O	-11.5%	?	-11.3	17.9%	-15.0%	3.5%
CC(C)(C)NC(=O)C1c2ccccc2OCC(=O)N1Cc1ccco1 (stereo unspecified)	16.0%	.	7.6	.	-14.2%	.
CCOC(=O)C1=C(C)c2ccccc2OC1(CC)C(=O)OCC (stereo unspecified)	?	-1.5%	5.7	2.4%	?	3.6%
COc1ccc(NCc2nnc(SCC(=O)NCc3ccco3)n2-c2ccccc2OC)cc1	-18.1%	-13.7%	9.5	-1.2%	-12.5%	62.9%
CCOc1ccc(NC(=O)Nc2ccc(Cc3ccncc3)cc2)cc1	?	-10.9%	-4.9	-12.6%	-28.3%	-0.9%
O=C1/C(=C\c2ccc(Cl)c(Cl)c2)CN(C(=O)CCN2CCOCC2)C/C1=C/c1ccc(Cl)c(Cl)c1	0.82µM*	.	-100.8*	.	0.581µM*	.
CCN(c1ccccc1)S(=O)(=O)c1ccc(Oc2ccccc2)c(N)c1	?	.	-25.2	.	?	.
C=C(C(=O)c1ccccc1)C(C)CC(=O)c1ccccc1 (stereo unspecified)	14.6µM*	?	-106.0*	17.8µM*	23.1µM*	?
COc1cc2c(cc1NC(=O)C(C)OC(=O)c1ccc(S(=O)(=O)Nc3ccccc3Cl)cc1)oc1ccccc12 (stereo unspecified)	18.4µM*	-0.4%	0.0	2.9%	23.1µM*	-5.4%
O=C(NC(c1cccnc1)C(F)(F)F)c1cc(COc2ccc3c(c2)CCCC3)on1 (stereo unspecified)	2.59µM*	?	?	7.08µM*	4.11µM*	?
CN(C)CCNC(=O)c1cccc(-c2cnc3c(NC=O)cc(-c4cc(F)c(F)c(F)c4)cn23)c1	3.26µM*	.	81.5	.	4.11µM*	.
OC[C@@H]1CN(Cc2cccs2)C[C@H](n2cnc3c(NCc4ccc(F)cc4)ncnc32)O1	-28.6%	.	-18.3	.	?	.
CN(C)C(=O)/C=C\c1cn(-c2ccccc2)nc1-c1ccc2c(c1)OCCO2	?	16.4µM*	?	-5.1%	?	?
COc1cc(O)c(C(=O)/C=C\c2ccc3c(c2)OCO3)c(OC)c1	.	.	.	?	.	2.7%[10 µM]
NC(=O)CC(NC(=O)c1ccc(Br)cc1)c1ccc(N2CCC(Cc3ccccc3)CC2)c([N+](=O)[O-])c1 (stereo unspecified)	-73.0%	?	-12.9	20µM*	16.4µM*	-6.3%
COc1ccccc1/C=C/C(=O)Oc1cccc2cccnc12	16.4µM*	-13.9%	0.0	5.62µM*	?	3.16µM*
c1ccc(CCn2nnnc2C(c2cccnc2)N2CCN(c3nc4ccccc4s3)CC2)cc1 (stereo unspecified)	11.2µM*	?	-64.4*	?	18.4µM*	-3.0%
Cc1cccc(C)c1NC(=O)CCCCCC1NC(=O)NC1C (stereo unspecified)	22.3%	-8.2%	-55.4*	2.2%	2.3%	-0.7%
